Molecules are shown by their SMILES. The whole screen tested about 320,000 compounds, of which about 22,000 (6.9%) were called active. Another 27% or so got no clear call; they are omitted. The full list was thinned out, with actives kept by preference. Unmarked numbers belong to inactive results. The call rests on the fitted dose curve; in most records, active means well fitted inhibition curve with a large enough effect; inconclusive means small, poorly fitted or top-dose-only effect, or another doubt; inactive means no such curve, though single readings can be large or run the other way.
On the % scale 0 is the no-effect control and ±100 the full control effect; potency means the concentration at half of the fitted maximal effect.

This assay in a line: Primary qHTS for delayed death inhibitors of the malarial parasite plastid, 96 hour incubation. The conditions noted are these: P. falciparum luciferase reporter growth; series mostly up to 28.7 µM; activity change, negative = inhibition: at the top concentration. The procedure, abridged:
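Luminescence readout: decreased luciferase signal marks inhibited growth of reporter-expressing P. falciparum in infected red cells (2% hematocrit, 0.05% parasitemia final), exposed to compound two generations (96 h, 37 C, 5% CO2).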
For the molecule `COc1ccc(NC(=S)Nc2ccccc2Cl)cn1`, the “activity change, negative = inhibition” value was 30.6%.
For `COc1ccc(CC(=O)NCC(=O)N/N=C/c2cc(Br)ccc2OC)cc1`, the “activity change, negative = inhibition” value was -8.14%.
For `COC(c1ccccc1)(c1ccccc1)C(Oc1nc(C)cc(C)n1)C(=O)O` (stereo not given), the “activity change, negative = inhibition” value is -23.8%.
As to `COCCCN1C(=O)c2ccc(C(=O)Nc3ccc(OC)cc3OC)cc2C1=O`, the activity change, negative = inhibition was 25.7% [at 5.75 µM].
As to `CN(c1ccccc1)S(=O)(=O)c1ccc2[nH]c(=O)[nH]c2c1`, the “activity change, negative = inhibition” value was 11.2%.
Consider `CCC(C)NC(=O)C1CCC(=O)N1Cc1ccc(C)cc1` (stereo not given), for which the Potency was 11.7 µM (active).
In the case of `OC(c1nc2ccccc2[nH]1)C(O)C(O)C(O)c1nc2ccccc2[nH]1` (stereo not given), the “activity change, negative = inhibition” value was 30.2%.
On the same count and under the same terms, to `CCOc1ccc2nc(N(CCN(C)C)C(=O)c3ccc4ccccc4c3)sc2c1` belongs -14.3%.
Consider `Cn1c(=O)c2c(SCC(=O)N3CCOCC3)nc(C3CC3)nc2n(C)c1=O`, for which the “activity change, negative = inhibition” value was 27.7%.
Same read-out and setting: for `C#CCOc1ccc(/C=C2/C(=O)ON=C2C)cc1OCC` the value was -7.81%; for `COC(=O)c1cc(NC(=O)c2nn(C)c(=O)c3ccccc23)cc(C(=O)OC)c1`, 59.9%; for `O=C(CSc1nnc(SCc2ccc(F)cc2)s1)Nc1ccc(C(=O)O)cc1`, 175%.
With `CC(C)(CNC(=O)c1cc(=O)[nH]c2ccccc12)N1CCOCC1`, the “activity change, negative = inhibition” value is -11.1%.
As for `Cc1c(Br)c([N+](=O)[O-])nn1CC(=O)Nc1sc2c(c1C(=O)OC(C)C)CCC(C)C2` (stereo not given), the “activity change, negative = inhibition” value is 412%.
For the molecule `CC(=O)OC(COc1ccc(F)cc1)Cn1cnc2ccccc21` (stereo not given), the “activity change, negative = inhibition” value was -11.5%.
Turning to `COc1cc(OC)c(C(=O)NCc2ccc3c(c2)OCO3)cc1OC`, the Potency was 13.1 µM (active).
Take `COc1ccccc1N1CCN(CC(=O)NC(=O)NCc2ccco2)CC1`: the “activity change, negative = inhibition” value is 27.5%.
For `Cc1ccc(C(=O)N/C(=C\c2ccc(F)cc2)C(=O)NCCN2CCOCC2)cc1`, the Potency is 6.57 µM (active).
Turning to `CCN(CCn1cccn1)C(=O)CC1C(=O)NCCN1Cc1cccc(OC)c1OC` (stereo not given), the “activity change, negative = inhibition” value is 11%.
Take `COc1cccc(CN(C)CC(O)COC(c2ccccc2)c2ccccc2C)c1` (stereo not given): the Potency was 5.86 µM (active).
As to `Cc1cccc(N2CCN(C(C)C(=O)N3CCc4ccccc43)CC2)c1C` (stereo not given), the “activity change, negative = inhibition” value is -15.4%.
For `COc1ccccc1C(=O)NN1C(=O)C2C3C=CC(O3)C2C1=O` (stereo not given), the “activity change, negative = inhibition” value is 12.9%.
Turning to `O=C(Nc1cccc(NC(=O)c2ccc(Br)cc2)c1)c1ccccc1`, the “activity change, negative = inhibition” value was 71.5%.
`Cc1nn(C)c(C)c1NS(=O)(=O)c1ccc(OC(F)(F)F)cc1`: the “activity change, negative = inhibition” value is 3.16%.
Regarding `COc1ccc(CSc2nnnn2-c2ccc(C(=O)O)cc2)cc1`, the “activity change, negative = inhibition” value is 1.63%.
On the same count and under the same terms, for `COc1cc(NC(=O)CSC(=S)N2CCCC2)c(OC)cc1Cl` the value was -1.62%; for `Cc1csc(NC(=S)Nc2cccc(Cl)c2)n1`, -84.6%; for `Cc1ccc(C2Nc3cccc4cccc(c34)N2)cc1`, -15.1%.
Take `O=C(NCc1ccccc1CN1CCCC1)c1cccc(S(=O)(=O)Nc2ccc(F)cc2)c1`: the Potency is 10.4 µM (active).
Turning to `O=C(Nc1cccc(C(F)(F)F)c1)c1cc(Br)cc(Br)c1O`, the Potency is 15.1 µM (active).
For the molecule `COC(=O)c1ccccc1NC(=O)CSc1nc2c(c(=O)[nH]1)CCC2`, the “activity change, negative = inhibition” value is 60.5%.
In the case of `COc1cccc(/C=N/Nc2ccc(Cl)nn2)c1`, the “activity change, negative = inhibition” value was 19.8%.
In the case of `CCOC(=O)c1sc(N)c(C#N)c1COC(=O)C1=COCCO1`, the “activity change, negative = inhibition” value is 0%.
For the molecule `CC1CC(C)(C)n2c(O)c(N=NC(N)=S)c3cccc1c32` (stereo not given), the “activity change, negative = inhibition” value is 11.4%.
With `CCc1nnc(NC(=O)Cc2cccs2)s1`, the “activity change, negative = inhibition” value was -22.2%.
In the case of `CC(C)NC(=O)CCCn1c(=S)[nH]c2cc3c(cc2c1=O)OCO3`, the “activity change, negative = inhibition” value is 4.1%.
The same measure, in the same setting: to `CC(=O)Nc1cccc(NC(=O)c2ccc3c(c2)CCN3S(C)(=O)=O)c1` belongs -3.65%; to `Cc1ccc(S(=O)(=O)NCc2nc3ccccc3c(=O)n2N)cc1`, 19%.
Consider `CCOc1cc(C2C(C(=O)OC(C)C)=C(C)NC3=C2C(=O)CCC3)cc([N+](=O)[O-])c1O` (stereo not given), for which the “activity change, negative = inhibition” value was 16.6%.
As to `COc1ccccc1C(=O)NC(CCSC)C(=O)N1CCN(C/C=C/c2ccccc2)CC1` (stereo not given), the Potency was 11.7 µM (active).
On to `Cc1c(NC(=O)CSCc2ccccc2)cccc1C(=O)O`, for which the Potency was 10.4 µM (active).
`CN(C)S(=O)(=O)c1ccc(N/C=C(\[N+](=O)[O-])S(=O)(=O)c2ccccc2)cc1`: the “activity change, negative = inhibition” value is 49.1%.
In the case of `COc1ccc(CCNC(=O)C2CCN(c3nn4c(=O)cc(C)nc4s3)CC2)cc1OC`, the “activity change, negative = inhibition” value was 48.4%.
As for `O=C(COC(=O)/C=C/c1ccc2c(c1)OCO2)NC1CCS(=O)(=O)C1` (stereo not given), the “activity change, negative = inhibition” value is 13.5%.
For `O=C(COC(=O)c1cccc(Cl)c1)NC1CCCCCCC1`, the “activity change, negative = inhibition” value is -26.1%.
On to `CCCCc1nc2cc(C(=O)NCCc3cnn(C)c3)ccc2o1`, for which the Potency was 7.38 µM (active).
Regarding `CN(CC(=O)Nc1ccc(F)cc1)CC(=O)N1CCCCC1`, the “activity change, negative = inhibition” value was -15%.
With `COCCCNC(=O)Cc1ccc(-n2c(C)nc3cccnc32)cc1`, the “activity change, negative = inhibition” value was 58.7%.
Consider `CCc1cccc(NC(=O)COC(=O)C2CCN(c3ccc(C(F)(F)F)cn3)CC2)c1`, for which the “activity change, negative = inhibition” value was 0%.
As for `COc1ccc(-c2n[nH]c3c2CN(C(=O)c2ccc(F)cc2)CC3)cc1`, the “activity change, negative = inhibition” value is 52%.
As to `CCN(C(=O)c1ccc(Br)cc1)c1ccccc1`, the “activity change, negative = inhibition” value was 6.13%.
On to `Cc1ccc2occ(/C=N/NC(=O)c3ccccc3C)c(=O)c2c1`, for which the Potency is 11.7 µM (active).
Consider `COc1ccc(CC(=O)N/N=C/c2cc([N+](=O)[O-])cc(Br)c2O)cc1`, for which the “activity change, negative = inhibition” value is -4.02%.
With `O=c1cc(CN2CCN(S(=O)(=O)/C=C/c3ccccc3)CC2)c2ccc(O)cc2o1`, the Potency is 11.7 µM (active).
Regarding `CCOC(=O)C1(CCOc2ccccc2)CCN(C(=O)c2cncs2)CC1`, the Potency is 9.28 µM (active).
In the case of `CCNC(=S)N1CCN(C(=O)c2ccco2)CC1`, the “activity change, negative = inhibition” value was 46.8%.
With `Nc1nnnn1/N=C/c1cc([N+](=O)[O-])ccc1O`, the “activity change, negative = inhibition” value is -13.5%.
In the case of `COc1ccc(N(CC(=O)Nc2cccc3ccccc23)S(C)(=O)=O)c(OC)c1`, the “activity change, negative = inhibition” value is -37.1%.
On to `Cc1nn(-c2ccccc2)c(=O)c2noc(C)c12`, for which the “activity change, negative = inhibition” value is 24.6%.
Consider `COc1cccc(S(=O)(=O)NCc2ccc(C(=O)NCc3ccccn3)cc2)c1`, for which the Potency was 2.94 µM (active).
In the case of `Cc1ccc(C(=O)NNc2ncnc3ccccc23)cc1`, the “activity change, negative = inhibition” value was -13.1%.
Still for that read-out and setting: for `CCOc1ccc(OCC(=O)Nc2c3c(nn2C(C)(C)C)CS(=O)(=O)C3)cc1` the value was 8.15%.
The same measure, in the same setting: to `O=C(NCCS(=O)(=O)N1CCN(c2ccccc2F)CC1)c1ccc(Br)o1` belongs 11.4%; to `C#CCOCCOCCOCCNc1nc(N2CCN(C(=O)[C@H](CCC(=O)O)n3cc(C(N)CO)nn3)CC2)nc(N2CCN(C(=O)[C@H](CCCCN)n3cc(C(N)CC(C)C)nn3)CC2)n1` (stereo not given in full), 79.2%.
`CC(C)Cn1c(CN(Cc2ccccc2)Cc2ccccc2)nc2c1c(=O)n(C)c(=O)n2C`: the “activity change, negative = inhibition” value is -10.2%.

The values above are taken from PubChem BioAssay AID504834 (National Center for Advancing Translational Sciences (NCATS), 2011).
